About 83,000 compounds went through this panel and 20% of them were active in at least one assay; those are over-represented in the sample as a whole.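 Negative percent growth values reflect cell death: -40 means 40% of the cells present at the start died, and -100 means all died.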 Calls of active or inactive are those of the source. How the source made its calls: active means growth percent below 10; inactive means the rest.

One experiment has as its system HT29 colon. Kind of experiment: NCI-60 one-dose screen, 48 h (100 = growth as untreated, 0 = no growth, -100 = all killed). Conditions: 10 µM unless noted.
As to `COc1ccc(-c2nc3ccc(-c4nc5ccc(N6CCN(c7ccncc7)CC6)cc5[nH]4)cc3[nH]2)cc1OC`, the growth is 22.6% (inactive).

As for `O=C1/C(=C/c2cn(-c3ccccc3)nc2-c2ccccc2)SC(=S)N1CCc1ccccc1`, the growth is 104% (inactive).

Consider `CCCN1CCN(c2ccc3nc(-c4ccc5nc(-c6ccc(OCC)cc6)[nH]c5c4)[nH]c3c2)CC1`, for which the growth was -69% (active).

`COc1cccc(-c2nc3sccn3c2-c2ccnc(NCCCNS(=O)(=O)c3cccc(F)c3)c2)c1`: the growth is 38.7% (inactive).

With `Cn1c(=O)c2c(nc3n(-c4ccc(Cl)cc4Cl)c(Sc4nc(-c5ccccc5)c(C#N)c(=O)[nH]4)cn23)n(C)c1=O`, the growth was 57.1% (inactive).

As for `O=C(/C=C/c1ccccc1)c1ccc(O)c(CN2CCN(c3cc4c(cc3F)c(=O)c(C(=O)O)cn4C3CC3)CC2)c1`, the growth is 5.56% (active).

Turning to `C=CC(=O)Nc1cccc(-c2nc(SC)nc(Nc3ccccc3OC)c2C#N)c1`, the growth was 2.25% (active).

As for `COc1cccc(-c2nc3sccn3c2-c2ccnc(NCCNS(=O)(=O)c3ccc(F)cc3)c2)c1`, the growth is 24% (inactive).

Turning to `COc1cc2nc(N3CCCC3)nc(NCc3ccccc3)c2cc1OC`, the growth was 18.7% (inactive).

With `N#Cc1c(-c2ccc(Cl)cc2)nc(N/N=C/c2cccc(Br)c2)nc1N1CCOCC1`, the growth was 29% (inactive).

In the case of `CSc1nc(-c2cccc(NC(=O)CCl)c2)c(C#N)c(=O)n1C`, the growth is -33.7% (active).

With `C=CC(=O)Nc1cccc(-c2nc(SC)nc(NCCc3ccc(OC)c(OC)c3)c2C#N)c1`, the growth is 77.5% (inactive).

Take `O=C(/C=C/c1cccc([N+](=O)[O-])c1)c1ccc(O)c(CN2CCN(c3cc4c(cc3F)c(=O)c(C(=O)O)cn4C3CC3)CC2)c1`: the growth was -23.6% (active).

With `COc1cc(/C=C/C(=O)c2ccc(O)c(CN3CCN(c4cc5c(cc4F)c(=O)c(C(=O)O)cn5C4CC4)CC3)c2)cc(OC)c1OC`, the growth was 10.3% (inactive).

For `CC(C)(O)c1cn(CCCCN2C(=O)C(=O)c3ccccc32)nn1`, the growth is 107% (inactive).

Turning to `COC(=O)[C@]12CCC(C)(C)C[C@H]1[C@H]1C(=O)C[C@@H]3[C@@]4(C)c5c([nH]c6ccccc6c5=O)C(C)(C)[C@@H]4CC[C@@]3(C)[C@]1(C)CC2`, the growth is 45.4% (inactive).

As to `N=C(N)c1ccc(-c2ccc(-c3ccc4ccccc4c3)s2)s1`, the growth is -60.5% (active).

With `C=CC(=O)Nc1cccc(-c2nc(SC)nc(NCCN3CCOCC3)c2C#N)c1`, the growth is 89.4% (inactive).

For `COc1cc(C=Nc2oc(-c3ccccc3)c(-c3ccccc3)c2C#N)cc(CN2CCCCC2)c1O`, the growth is 102% (inactive).

On to `CC1=NN(c2nc(-c3ccc(Cl)cc3)c(C#N)c(N3CCOCC3)n2)C(=O)C1`, for which the growth was 94.1% (inactive).

As for `COc1cccc(Nc2nc(SC)nc(-c3cccc([N+](=O)[O-])c3)c2C#N)c1`, the growth was 78% (inactive).

In the case of `CSc1nc(NCCO)c(C#N)c(-c2cccc([N+](=O)[O-])c2)n1`, the growth is 112% (inactive).

As to `Cn1c(O)c(N=NC(=O)c2cc(-c3ccccc3)on2)c2ccccc21`, the growth is 105% (inactive).

Regarding `CSc1nc(Nc2cccc(NC(=O)/C(C#N)=C/c3c(Cl)cccc3Cl)c2)c(C#N)c(-c2cccc([N+](=O)[O-])c2)n1`, the growth is 49.2% (inactive).

Turning to `COc1ccc(-c2nc3ccc(-c4nc5ccc(N6CCN(c7ccccc7)CC6)cc5[nH]4)cc3[nH]2)cc1OC`, the growth is -91% (active).

Consider `O=C(N=Nc1c(O)[nH]c2ccccc12)c1cc(-c2ccccc2)on1`, for which the growth was 104% (inactive).

Take `O=C1CC(=NCC(=O)n2c(-c3ccccc3)nc3ccccc32)NN1`: the growth is 108% (inactive).

The next experiment concerns SNB-75 CNS. Described as above. The settings on record: 10 µM unless noted.
Consider `C=C(C)[C@@H]1CC[C@]2(C(=O)OC)CC[C@]3(C)[C@H](CC[C@@H]4[C@@]5(C)C/C(=C/c6cccc(I)c6)C(=O)C(C)(C)[C@@H]5CC[C@]43C)[C@@H]12`, for which the growth was 89.2% (inactive).

`N#Cc1c(-c2ccc(Cl)cc2)nc(NN=Cc2ccco2)nc1N1CCOCC1`: the growth was 10.3% (inactive).

For the compound `C=CC(=O)Nc1cccc(Nc2nc(SC)nc(-c3cccc([N+](=O)[O-])c3)c2C#N)c1`, the growth was 23.2% (inactive).

In the case of `COc1ccc(/C=C/C(=O)c2ccc(O)c(CN3CCN(c4cc5c(cc4F)c(=O)c(C(=O)O)cn5C4CC4)CC3)c2)cc1`, the growth was -5.37% (active).

As to `COc1cc2nc(N3CCCC3)nc(Nc3ccccc3)c2cc1OC`, the growth is 99.5% (inactive).

As to `COc1cccc(-c2nc3sccn3c2-c2ccnc(NCCNS(=O)(=O)c3ccccc3)c2)c1`, the growth was 15.2% (inactive).

Consider `COc1cc(/C=C/C(=O)c2c(C)oc3nc[nH]c(=O)c23)cc(OC)c1OC`, for which the growth is 78% (inactive).

Regarding `C=C(C)[C@@H]1CC[C@]2(C(=O)OC)CC[C@]3(C)[C@H](CC[C@@H]4[C@@]5(C)C/C(=C/c6ccc(OC)cc6)C(=O)C(C)(C)[C@@H]5CC[C@]43C)[C@@H]12`, the growth is 75.7% (inactive).

Take `O=S(=O)(Nc1ccc(I)cc1F)c1ccc(-c2cnc(C3CC3)o2)cc1`: the growth was 15.4% (inactive).

On to `COc1cc2nc(N3CCCC3)nc(NCCc3ccccc3)c2cc1OC`, for which the growth was 93.5% (inactive).

For the compound `COc1ccc(Nc2nc(SC)nc(-c3cccc([N+](=O)[O-])c3)c2C#N)cc1`, the growth was 10.3% (inactive).

As for `COc1cc(CNc2oc(-c3ccccc3)c(-c3ccccc3)c2C#N)cc(CN2CCN(C)CC2)c1O`, the growth was 52.4% (inactive).

Consider `COc1ccc(-c2nc3ccc(-c4nc5ccc(N6CCN(c7ccncc7)CC6)cc5[nH]4)cc3[nH]2)cc1OC`, for which the growth is 52.8% (inactive).

Turning to `O=C1/C(=C/c2cn(-c3ccccc3)nc2-c2ccccc2)SC(=S)N1CCc1ccccc1`, the growth is 71.9% (inactive).

With `CCCN1CCN(c2ccc3nc(-c4ccc5nc(-c6ccc(OCC)cc6)[nH]c5c4)[nH]c3c2)CC1`, the growth is 50.3% (inactive).

For the compound `COc1cccc(-c2nc3sccn3c2-c2ccnc(NCCCNS(=O)(=O)c3cccc(F)c3)c2)c1`, the growth is 29.3% (inactive).

`Cn1c(=O)c2c(nc3n(-c4ccc(Cl)cc4Cl)c(Sc4nc(-c5ccccc5)c(C#N)c(=O)[nH]4)cn23)n(C)c1=O`: the growth is -5.62% (active).

`O=C(/C=C/c1ccccc1)c1ccc(O)c(CN2CCN(c3cc4c(cc3F)c(=O)c(C(=O)O)cn4C3CC3)CC2)c1`: the growth was -2.4% (active).

For the compound `C=CC(=O)Nc1cccc(-c2nc(SC)nc(Nc3ccccc3OC)c2C#N)c1`, the growth is 24.4% (inactive).

For `COc1cccc(-c2nc3sccn3c2-c2ccnc(NCCNS(=O)(=O)c3ccc(F)cc3)c2)c1`, the growth is 22.9% (inactive).

With `COc1cc2nc(N3CCCC3)nc(NCc3ccccc3)c2cc1OC`, the growth is 69.1% (inactive).

`N#Cc1c(-c2ccc(Cl)cc2)nc(N/N=C/c2cccc(Br)c2)nc1N1CCOCC1`: the growth was 76.8% (inactive).

For the compound `CSc1nc(-c2cccc(NC(=O)CCl)c2)c(C#N)c(=O)n1C`, the growth was 54% (inactive).

For `C=CC(=O)Nc1cccc(-c2nc(SC)nc(NCCc3ccc(OC)c(OC)c3)c2C#N)c1`, the growth was 37.9% (inactive).

With `O=C(/C=C/c1cccc([N+](=O)[O-])c1)c1ccc(O)c(CN2CCN(c3cc4c(cc3F)c(=O)c(C(=O)O)cn4C3CC3)CC2)c1`, the growth is 31.1% (inactive).

Regarding `COc1cc(/C=C/C(=O)c2ccc(O)c(CN3CCN(c4cc5c(cc4F)c(=O)c(C(=O)O)cn5C4CC4)CC3)c2)cc(OC)c1OC`, the growth is 57.7% (inactive).

Turning to `CC(C)(O)c1cn(CCCCN2C(=O)C(=O)c3ccccc32)nn1`, the growth was 68% (inactive).

With `COC(=O)[C@]12CCC(C)(C)C[C@H]1[C@H]1C(=O)C[C@@H]3[C@@]4(C)c5c([nH]c6ccccc6c5=O)C(C)(C)[C@@H]4CC[C@@]3(C)[C@]1(C)CC2`, the growth was 65% (inactive).

Take `N=C(N)c1ccc(-c2ccc(-c3ccc4ccccc4c3)s2)s1`: the growth was 89.3% (inactive).

With `C=CC(=O)Nc1cccc(-c2nc(SC)nc(NCCN3CCOCC3)c2C#N)c1`, the growth was 44.8% (inactive).

As to `COc1cc(C=Nc2oc(-c3ccccc3)c(-c3ccccc3)c2C#N)cc(CN2CCCCC2)c1O`, the growth was 66.6% (inactive).

Take `CC1=NN(c2nc(-c3ccc(Cl)cc3)c(C#N)c(N3CCOCC3)n2)C(=O)C1`: the growth is 56.5% (inactive).

`COc1cccc(Nc2nc(SC)nc(-c3cccc([N+](=O)[O-])c3)c2C#N)c1`: the growth was 34% (inactive).

Regarding `CSc1nc(NCCO)c(C#N)c(-c2cccc([N+](=O)[O-])c2)n1`, the growth is 72.8% (inactive).

As to `Cn1c(O)c(N=NC(=O)c2cc(-c3ccccc3)on2)c2ccccc21`, the growth is 58.5% (inactive).

For the compound `CSc1nc(Nc2cccc(NC(=O)/C(C#N)=C/c3c(Cl)cccc3Cl)c2)c(C#N)c(-c2cccc([N+](=O)[O-])c2)n1`, the growth was 47.5% (inactive).

For the compound `COc1ccc(-c2nc3ccc(-c4nc5ccc(N6CCN(c7ccccc7)CC6)cc5[nH]4)cc3[nH]2)cc1OC`, the growth was 45.6% (inactive).

As to `O=C(N=Nc1c(O)[nH]c2ccccc12)c1cc(-c2ccccc2)on1`, the growth was 53.7% (inactive).

Consider `O=C1CC(=NCC(=O)n2c(-c3ccccc3)nc3ccccc32)NN1`, for which the growth was 66.6% (inactive).

Source of the values: PubChem BioAssay (NCI).
